Measurements from PubChem BioAssay (EPA / NIEHS).
“And” between values parts separate entries of the source, which are not always exact repeats. Identical values can stand only once. The source holds several records for some structures; these can differ, active in one and inactive in another. The source made the active and inactive calls. How the source made its calls: active means hit-call score of the fitted dose curve at least 0.9, where 1 is the maximum; inactive means score below 0.9.

How the values were obtained:
[1] = CCTE_Shafer_MEA_dev_correlation_coefficient_mean: CCTE's Neural Network Formation Assay for Mean Correlation Coefficient, Shafer Lab (AID 2284093);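 on AC50: well mean pairwise spike train correlation integrated as AUC over recording days 5 to 12; potency fitted for loss of correlation relative to DMSO vehicle wells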
Procedure, shortened: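 Extracellular firing from rat cortical networks on 48-well MEAs, DMSO-referenced, negative fitting direction. Compound present from plating to DIV12; mean pairwise correlation per well integrated over DIV5–12 recordings by trapezoidal AUC.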

[2] = UKN4_HCS_LUHMES_neurite_outgrowth: University of Konstanz (UKN) Leist Lab Neurite Outgrowth Assay in human LUHMES cells (UKN4) (AID 2284206); details: actives raise or lower the signal
Procedure, shortened: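 LUHMES neuronal precursors differentiated 2 days, replated without cAMP/GDNF, then exposed to chemicals for 24 h. Neurite area imaged by high-content microscopy after calcein-AM staining; Hoechst H-33342 marks viability. Bidirectional fit versus DMSO.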

[3] = IUF_NPC1b_proliferation_BrdU_72hr: Leibniz Research Institute for Environmental Medicine (IUF) 72-hour Neural Progenitor Cell Bromodeoxyuridine (BrdU) Proliferation Assay (NPC1b) (AID 2284207)
Procedure, shortened: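 hNPC spheres (primary, GW 16-19 fetal cortex), single sphere/well, EGF+FGF medium; 72 h compound, no renewal; BrdU pulse last 16 h; luminescent ELISA; activity vs DMSO baseline; growth-factor withdrawal as positive control.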

[4] = IUF_NPC1a_proliferation_area_72hr: Leibniz Research Institute for Environmental Medicine (IUF) 72-hour Neural Progenitor Cell Proliferation Area Assay (NPC1a) (AID 2284208)
Procedure, shortened: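 Measured in 3D suspension: each well held one primary hNPC sphere grown with EGF and FGF at pH 7.2-7.6. Compound stayed on for 72 h, then area was imaged; spheres lacking growth factors defined reduced proliferation.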

[5] = CCTE_Mundy_HCI_Cortical_Synap_Neur_Matur_NeuriteSpotCountPerNeuriteLength: CCTE's Synaptogenesis and Neurite Maturation Assay in rat cortical cells for Neurite Spot Count per Neurite Length, Mundy Lab (AID 2284210)
Procedure, shortened: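 Rat primary cortical cultures, glia arrested with AraC at DIV 5, were dosed with media change at DIV 7 and fixed at DIV 12. Synaptophysin puncta per MAP2-labelled neurite length were quantified by high-content imaging versus DMSO.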

[6] = CCTE_Mundy_HCI_Cortical_Synap_Neur_Matur_BPCount: CCTE's Synaptogenesis and Neurite Maturation Assay in rat cortical cells for Branch Point Count, Mundy Lab (AID 2284211)
Procedure, shortened: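 Branch point number is quantified by automated imaging of fluorescently labelled neurites and synapses in rat primary cortical neurons exposed from DIV 7 to DIV 12. Activity is analysed relative to DMSO negative control.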

[7] = CCTE_Mundy_HCI_Cortical_NOG_NeuriteCount: CCTE's Neurite Outgrowth Assay in rat cortical cells for Neurite Count, Mundy Lab (AID 2284212);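 further: cells fixed about two days after chemical exposure began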
Procedure, shortened: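 Neurite number per cell from high-content imaging of betaIII-tubulin immunostaining, with Hoechst nuclear counterstain.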

[8] = CCTE_Mundy_HCI_Cortical_NOG_NeuriteLength: CCTE's Neurite Outgrowth Assay in rat cortical cells for Neurite Length, Mundy Lab (AID 2284213);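 on AC50: neurites imaged about 48 to 50 h after chemical exposure began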
Procedure, shortened: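 Neurite length was read by high-content imaging of βIII-tubulin-labelled neurites in rat primary cortical cultures. Activity was fitted relative to DMSO.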

[9] = CCTE_Mundy_HCI_Cortical_Synap_Neur_Matur_NeuriteLength: CCTE's Synaptogenesis and Neurite Maturation Assay in rat cortical cells for Neurite Length, Mundy Lab (AID 2284214)
Procedure, shortened: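 Rat primary cortical cells were plated, treated with AraC at DIV 5 to arrest glial growth, then chemical-dosed with media change at DIV 7 through DIV 12. Fixed cells stained for MAP2, synaptophysin and Hoechst; neurite length quantified by high-content imaging.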

[10] = UKN2_HCS_IMR90_neural_migration: University of Konstanz (UKN) Leist Lab Neural Crest Cell Migration Assay in human induced IMR90 Pluripotent Stem Cells (UKN2) (AID 2284204); details: actives raise or lower the signal
Procedure, shortened: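 iPSC-derived IMR90 neural crest cells on PLO/laminin/fibronectin were seeded around silicone stoppers; after stopper removal, migration in N2-S medium with EGF and FGF ran 24 h before 24 h chemical exposure. Calcein-AM/Hoechst high-content imaging; bidirectional fit versus DMSO.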

Measured: AC50

COP(=S)(OC)Oc1ccc([N+](=O)[O-])cc1
inactive: [2] | [3] | [4] | [5] | [6]
active: [1] 23 µM | [7] 23.4 µM | [8] 23.7 µM | [9] 15 µM

O=[N+]([O-])/N=C1\NCCN1Cc1ccc(Cl)nc1
inactive: [1] | [10] | [2] | [3] | [4] | [5] | [6] | [7] | [8] | [9]

CC(C)N(C(=O)COc1nnc(C(F)(F)F)s1)c1ccc(F)cc1
active: [1] 15 µM
inactive: [1] | [10] | [2] | [3] | [4] | [5] | [6] | [7] | [8] | [9]

ClC1C(Cl)C(Cl)C(Cl)C(Cl)C1Cl (stereo unspecified)
inactive: [1] | [10] | [2]

O=C(O)COc1ccc(Cl)cc1Cl
active: [3] 50.1 µM
inactive: [1] | [10] | [4] | [5] | [7] | [8] | [9]

O=C(O)C(F)(F)C(F)(F)C(F)(F)C(F)(F)C(F)(F)C(F)(F)C(F)(F)F
active: [2] 78.1 µM | [3] 6.45 µM and 11.7 µM
inactive: [1] | [10] | [4] | [5] | [6] | [7] | [8] | [9]

Oc1cc(Cl)ccc1Oc1ccc(Cl)cc1Cl
active: [1] 9.23 µM

CNC(=O)CSP(=S)(OC)OC
inactive: [3] | [4] | [5] | [6] | [7] | [8] | [9]
active: [1] 50 µM and 15 µM | [6] 50 µM | [9] 50 µM

O=S1OCC2C(CO1)C1(Cl)C(Cl)=C(Cl)C2(Cl)C1(Cl)Cl (stereo unspecified)
active: [1] 8.13 µM | [10] 13.9 µM | [2] 16.3 µM | [5] 22.4 µM | [6] 15 µM | [7] 22.1 µM | [8] 23.8 µM
inactive: [3] | [4]

COP(=O)(OC)OC=C(Cl)Cl
active: [1] 0.656 µM | [4] 14.2 µM | [6] 49 µM | [7] 77.3 µM | [8] 57.5 µM
inactive: [1] | [10] | [3] | [5] | [6] | [7] | [8] | [9]

CCC(C)(C)C(=O)OC1=C(c2ccc(Cl)cc2Cl)C(=O)OC12CCCCC2
inactive: [1] | [2] | [3] | [4] | [5] | [6] | [7] | [8] | [9]

CC1(c2ccc(Oc3ccccc3)cc2)OC(=O)N(Nc2ccccc2)C1=O (stereo unspecified)
active: [1] 1.79 µM | [4] 39.6 µM | [5] 37.6 µM | [6] 20.2 µM | [7] 55.8 µM | [8] 61.3 µM | [9] 44.1 µM
inactive: [10] | [3]

CC1(C)C(C=C(Cl)Cl)C1C(=O)OC(C#N)c1ccc(F)c(Oc2ccccc2)c1 (stereo unspecified)
active: [1] 1.06 µM and 8.22 µM and 7.24 µM | [3] 8.05 µM | [5] 82.7 µM | [6] 49.9 µM and 15 µM | [7] 77.2 µM | [8] 79.7 µM | [9] 33.1 µM and 2.98 µM
inactive: [10] | [4] | [5] | [7] | [8]

O=S(=O)(O)C(F)(F)C(F)(F)C(F)(F)C(F)(F)C(F)(F)C(F)(F)C(F)(F)C(F)(F)F
active: [1] 68.6 µM | [10] 114 µM | [2] 19.1 µM | [3] 12.6 µM
inactive: [1] | [10] | [3] | [4] | [5] | [6] | [7] | [8] | [9]

CC[C@H](C)[C@H]1O[C@]2(C=C[C@@H]1C)C[C@@H]1C[C@@H](C/C=C(\C)[C@@H](O[C@H]3C[C@H](OC)[C@@H](O[C@H]4C[C@H](OC)[C@@H](O)[C@H](C)O4)[C@H](C)O3)[C@@H](C)/C=C/C=C3\CO[C@@H]4[C@H](O)C(C)=C[C@@H](C(=O)O1)[C@]34O)O2 (tested in a mixture with another compound)
active: [1] 89.5 nM and 4.11 nM | [10] 3.78 µM | [3] 8.2 µM | [4] 5.05 µM | [5] 2.51 µM | [6] 0.896 µM | [7] 8.88 µM | [8] 8.48 µM | [9] 1.08 µM
